Test results as given in PubChem BioAssay.
Activity calls are given as the source filed them.

What was measured:
[1] = small molecules captured by biotinylated probe aFSTL3 – biochemical, small-molecule microarray, fluorescence 635/667, stem cell growth factor project, primary screen (AID 1064); conditions: higher = more signal;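 note: measures binding of the biotinylated anti-FSTL3 antibody to printed compounds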
[2] = binders from COS7 lysate, DM2A8 probe, primary screen, torsin A project, cell lysate, small-molecule microarray, fluorescence 635/667 (AID 1065); conditions: higher = more signal, COS7 lysate expressing mutant human TOR1A
[3] = small molecules captured by biotinylated probe aFGF2 – biochemical, small-molecule microarray, fluorescence 635/667, stem cell growth factor project, primary screen (AID 1067); conditions: higher = more signal;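 note: measures binding of biotinylated aFGF2 protein to printed compounds on slides; z-score merges feature fluorescence and signal-to-noise across triplicate slides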
[4] = small molecules captured by biotinylated probe aFGF10 – biochemical, small-molecule microarray, fluorescence 635/667, stem cell growth factor project, primary screen (AID 1071); conditions: higher = more signal;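 note: score merges 667 nm spot intensity and signal to noise from triplicate slides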
[5] = target: Neurogenic locus notch homolog protein 2 (Homo sapiens) (UniProt Q04721); assay: small molecules binding Notch2 protein – biochemical, small-molecule microarray, 635 nm fluorescence, stem cell growth factors, primary screen (AID 1073); conditions: higher = more signal
Neurogenic locus notch homolog protein 2 (Homo sapiens), sequence (Q04721 whole entry, looked up, canonical isoform): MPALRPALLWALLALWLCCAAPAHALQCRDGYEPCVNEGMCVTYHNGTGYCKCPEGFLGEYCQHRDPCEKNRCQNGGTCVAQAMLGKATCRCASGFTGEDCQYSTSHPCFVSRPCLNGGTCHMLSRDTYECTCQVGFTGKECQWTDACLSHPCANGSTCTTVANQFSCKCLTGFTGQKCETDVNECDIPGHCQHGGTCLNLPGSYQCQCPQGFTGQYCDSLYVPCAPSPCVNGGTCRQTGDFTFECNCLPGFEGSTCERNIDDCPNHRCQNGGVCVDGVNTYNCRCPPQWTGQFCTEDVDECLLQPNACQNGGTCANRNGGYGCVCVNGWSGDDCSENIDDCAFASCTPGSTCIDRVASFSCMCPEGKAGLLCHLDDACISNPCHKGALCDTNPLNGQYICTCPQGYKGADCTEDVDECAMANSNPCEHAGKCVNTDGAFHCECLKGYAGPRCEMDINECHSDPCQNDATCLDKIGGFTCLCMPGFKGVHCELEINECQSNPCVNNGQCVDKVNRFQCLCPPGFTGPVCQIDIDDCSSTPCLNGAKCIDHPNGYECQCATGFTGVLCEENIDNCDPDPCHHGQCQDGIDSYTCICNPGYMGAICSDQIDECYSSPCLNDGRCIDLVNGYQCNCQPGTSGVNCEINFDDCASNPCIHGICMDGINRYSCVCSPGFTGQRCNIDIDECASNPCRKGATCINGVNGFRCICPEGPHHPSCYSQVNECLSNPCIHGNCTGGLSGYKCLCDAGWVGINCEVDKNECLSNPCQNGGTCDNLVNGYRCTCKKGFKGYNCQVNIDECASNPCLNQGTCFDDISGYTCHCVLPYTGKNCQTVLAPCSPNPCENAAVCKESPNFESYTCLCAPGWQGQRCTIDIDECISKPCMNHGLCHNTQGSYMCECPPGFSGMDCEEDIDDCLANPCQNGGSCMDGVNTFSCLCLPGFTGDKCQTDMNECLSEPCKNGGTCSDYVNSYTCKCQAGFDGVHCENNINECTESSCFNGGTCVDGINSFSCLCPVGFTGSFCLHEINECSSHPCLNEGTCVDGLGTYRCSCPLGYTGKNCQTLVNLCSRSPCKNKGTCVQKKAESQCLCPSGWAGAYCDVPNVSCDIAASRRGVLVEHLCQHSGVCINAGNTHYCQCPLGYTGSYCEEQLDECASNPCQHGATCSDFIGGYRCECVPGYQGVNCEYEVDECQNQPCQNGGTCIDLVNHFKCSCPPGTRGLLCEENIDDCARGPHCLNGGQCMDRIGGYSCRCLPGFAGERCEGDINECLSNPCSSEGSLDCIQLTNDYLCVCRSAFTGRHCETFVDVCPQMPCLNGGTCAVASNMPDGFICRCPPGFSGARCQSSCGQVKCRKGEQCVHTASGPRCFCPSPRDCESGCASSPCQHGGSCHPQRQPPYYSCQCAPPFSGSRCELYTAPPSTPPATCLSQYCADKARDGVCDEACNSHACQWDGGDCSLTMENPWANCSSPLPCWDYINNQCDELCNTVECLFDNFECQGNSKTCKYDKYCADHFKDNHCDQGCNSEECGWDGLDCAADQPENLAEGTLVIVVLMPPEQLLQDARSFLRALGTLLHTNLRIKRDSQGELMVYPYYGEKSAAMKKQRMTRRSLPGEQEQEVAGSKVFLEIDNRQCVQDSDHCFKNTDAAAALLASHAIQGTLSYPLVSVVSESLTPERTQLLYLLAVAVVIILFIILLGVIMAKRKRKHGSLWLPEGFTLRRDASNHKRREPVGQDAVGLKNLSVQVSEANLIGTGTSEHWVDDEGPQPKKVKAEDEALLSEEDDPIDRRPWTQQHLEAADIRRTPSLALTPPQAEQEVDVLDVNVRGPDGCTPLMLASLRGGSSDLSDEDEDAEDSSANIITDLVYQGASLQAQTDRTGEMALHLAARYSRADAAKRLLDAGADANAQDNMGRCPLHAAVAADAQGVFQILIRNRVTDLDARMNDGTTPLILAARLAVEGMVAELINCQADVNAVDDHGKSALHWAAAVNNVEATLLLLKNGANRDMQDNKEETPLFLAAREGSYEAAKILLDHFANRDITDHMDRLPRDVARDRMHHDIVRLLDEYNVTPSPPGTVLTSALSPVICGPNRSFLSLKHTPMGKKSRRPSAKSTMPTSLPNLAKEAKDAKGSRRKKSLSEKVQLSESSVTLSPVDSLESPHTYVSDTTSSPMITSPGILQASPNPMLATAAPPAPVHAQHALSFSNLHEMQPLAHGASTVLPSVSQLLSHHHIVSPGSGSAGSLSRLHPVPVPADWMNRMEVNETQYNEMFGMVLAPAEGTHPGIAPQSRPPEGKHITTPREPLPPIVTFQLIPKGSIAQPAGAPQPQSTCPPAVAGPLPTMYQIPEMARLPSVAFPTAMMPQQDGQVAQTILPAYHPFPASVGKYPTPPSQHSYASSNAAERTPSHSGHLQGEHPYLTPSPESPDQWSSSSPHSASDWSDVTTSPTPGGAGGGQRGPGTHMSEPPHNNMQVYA

[6] = target: Pro-neuregulin-1, membrane-bound isoform (Homo sapiens) (UniProt Q02297); assay: small molecules binding neuregulin-1 protein – biochemical, small-molecule microarray, fluorescence 635/667, psychiatric disease protein project, primary screen (AID 1075); conditions: NRG1 binding, 635 nm fluorescence, higher = more signal;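 note: score combines 667 nm spot fluorescence with signal to noise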
Pro-neuregulin-1, membrane-bound isoform (Homo sapiens), sequence (Q02297 whole entry, looked up, the tested form may be a part, canonical isoform): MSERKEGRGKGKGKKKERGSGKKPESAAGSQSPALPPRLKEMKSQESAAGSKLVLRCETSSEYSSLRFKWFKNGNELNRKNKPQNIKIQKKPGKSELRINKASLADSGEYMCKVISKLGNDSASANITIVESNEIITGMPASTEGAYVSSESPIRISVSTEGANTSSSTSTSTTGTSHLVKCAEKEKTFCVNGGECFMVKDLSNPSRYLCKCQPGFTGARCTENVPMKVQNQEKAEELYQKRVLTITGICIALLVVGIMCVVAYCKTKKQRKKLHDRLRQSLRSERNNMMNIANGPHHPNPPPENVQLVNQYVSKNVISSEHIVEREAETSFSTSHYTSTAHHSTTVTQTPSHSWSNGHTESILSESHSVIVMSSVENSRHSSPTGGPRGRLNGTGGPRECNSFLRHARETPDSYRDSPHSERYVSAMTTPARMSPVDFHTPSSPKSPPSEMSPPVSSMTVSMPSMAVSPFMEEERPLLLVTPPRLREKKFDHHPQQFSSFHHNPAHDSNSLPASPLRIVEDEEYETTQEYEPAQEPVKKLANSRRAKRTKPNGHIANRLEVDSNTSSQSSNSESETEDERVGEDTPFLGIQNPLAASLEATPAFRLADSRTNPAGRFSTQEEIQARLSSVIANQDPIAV

[7] = test system: Neuregulin-1 EGF-like domain; assay: small molecules binding NRG1 EGF domain – biochemical, small-molecule microarray, 635 nm fluorescence, primary screen (AID 1081); conditions: higher = more signal;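 note: binding of the protein to compounds printed on small-molecule microarray slides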
[8] = FRG1 expression reporter modulators in myotubes – cell-based, C2C12 myotubes, firefly/Renilla luciferase, luminescence, FRG1 inhibition for FSHD, primary screen (AID 1084); conditions: FRG1 promoter luciferase, higher = more signal, called active from +8 up or from −8 down
[9] = small molecules captured by biotinylated probe aFST – biochemical, small-molecule microarray, fluorescence 635/667, stem cell growth factor project, primary screen (AID 1086); conditions: higher = more signal;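 note: score merges 667 nm fluorescence with signal-to-noise of each printed compound spot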
[10] = binders of probe aHhip on microarray, primary screen, stem cell growth factor project, biochemical, small-molecule microarray, fluorescence 635/667 (AID 1087); conditions: higher = more signal;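 note: score merges spot fluorescence at 667nm with spot signal to noise ratio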

SMILES | composite z-score [1] | composite z-score [2] | composite z-score [3] | composite z-score [4] | composite z-score [5] | composite z-score [6] | composite z-score [7] | z-score [8] | composite z-score [9] | composite z-score [10]
O=C(NC1CC1)[C@@H]1c2ccccc2C(=O)N(CC23CC4CC(CC(C4)C2)C3)[C@H]1c1ccc(CO)cc1 | -0.314 | 0.179 | 0.0319 | 0.581 | 1.44 | 0.264 | 1.29 | -3.56 (inactive) | 0.556 | -0.0645
C=C(C)[C@@H]1CC=C(C(O)C2C=CC3C(=O)N(c4ccccc4)C(=O)C3N2Nc2ccc([N+](=O)[O-])cc2)CC1 (stereo not given in full) | -0.308 | 0.356 | -0.0784 | 1.05 | 1.61 | 1.07 | 1.24 | -0.0111 (inactive) | 1.57 | 0.167
COc1ccc(C(O)C2C=CC3C(=O)N(c4ccccc4)C(=O)C3N2Nc2ccc([N+](=O)[O-])cc2)c2ccccc12 (stereo not given) | 0.138 | 0.263 | 0.0688 | 0.852 | 1.6 | 1.75 | 1.27 | 0.337 (inactive) | 0.812 | 0.251
[N-]=[N+]=NCc1ccccc1[C@@H]1OC(c2ccc(OCCCO)cc2)=N[C@]1(Cc1ccccc1N=[N+]=[N-])C(=O)NCC(O)CO (stereo not given in full) | -0.166 | 0.57 | 0.145 | 0.61 | 1.53 | 1.99 | 0.981 | 0.0407 (inactive) | 1.84 | 0.272
COc1ccc(CCNC(=O)[C@@H]2c3ccccc3C(=O)N(Cc3ccccc3OC)[C@H]2c2ccc(CO)cc2)cc1 | -0.26 | 0.678 | 0.0021 | 0.131 | 1.03 | 1.29 | 1.31 | -2.5 (inactive) | 0.428 | -0.266
C=CCNC(=O)[C@H]1[C@@H]2C(=O)O[C@@H](c3ccccc3)[C@@H](c3ccccc3)N2[C@@H](c2ccc(OCCO)cc2)[C@]12C(=O)Nc1ccccc12 | -0.0085 | 0.586 | 0.083 | 0.331 | -0.353 | 1.65 | 1.13 | -2.89 (inactive) | -0.189 | -0.613
CO[C@H]1O[C@H](CO)[C@@H](OC(=O)Nc2ccc3c(c2)OCO3)[C@H](OC(=O)Nc2ccccc2-c2ccccc2)[C@H]1OC(=O)Nc1ccccc1-c1ccccc1 | 0.22 | 0.873 | 0.007 | 1.26 | 1.44 | 0.96 | 1.18 | 0.124 (inactive) | 0.189 | 0.0749
C=CC1c2cc(O)c(OC)cc2CCN1C (stereo not given) | 0.0043 | -0.231 | -0.103 | 0.275 | -0.208 | 0.0582 | 1.06 | -0.201 (inactive) | 0.0531 | 0.0373
O=C1C2C=CC(C(O)C3CCCCC3)N(n3cnnc3)C2C(=O)N1Cc1ccccc1 (stereo not given) | -0.0187 | 0.396 | 0.0498 | 0.792 | 0.884 | 1.07 | 1.3 | 1.11 (inactive) | 1.47 | -0.299
O=C1[C@@H]2[C@@H](CC(COc3ccccc3)=C([C@H](O)CCc3ccccc3)[C@@H]2CO)C(=O)N1Cc1ccccc1 | -0.379 | 0.364 | -0.187 | 0.0395 | 0.719 | 0.433 | 1.01 | -0.643 (inactive) | 0.391 | 0.0176
C=CCN1Cc2ccccc2[C@H]2OC(c3ccc(OCCCO)cc3)=N[C@@]2(CCS(=O)(=O)c2ccccc2)C1=O | 1.14 | 0.852 | 0.0814 | 0.201 | 1.47 | 1.61 | 1.35 | -0.908 (inactive) | 0.932 | -0.226
[N-]=[N+]=NCc1ccccc1[C@@H]1OC(c2ccc(OCCCO)cc2)=N[C@]1(Cc1ccccc1N=[N+]=[N-])C(=O)O | 0.535 | 0.326 | 0.294 | 1.14 | 1.55 | 1.89 | 1.3 | 1.22 (inactive) | 1.28 | 0.455
COCCOC(=O)N1C(=O)[C@@]2(c3cc(C#CCCO)ccc31)[C@H](c1ccccc1OCCO)N1[C@H](c3ccccc3)[C@H](c3ccccc3)OC(=O)[C@H]1[C@@H]2C(N)=O | -0.455 | -0.0702 | -0.0723 | 0.758 | 1.3 | 1.55 | 1.22 | -1.9 (inactive) | 0.806 | -0.0645
CC[C@@H]1C=C(C(=O)O)[C@H](c2ccc(OC)cc2)N1S(=O)(=O)c1ccc(C)cc1 | 0.0675 | -0.194 | -0.128 | -0.0542 | 0.0174 | 0.993 | 1.28 | 0.267 (inactive) | 0.233 | -0.0994
O=C1OCCC=C[C@H]2OC34C=CCN(c5ccc6ccccc6c5)C(=O)[C@H]3N(CCO)C(=O)[C@@H]4C12 (stereo not given in full) | -0.562 | -0.171 | -0.119 | -0.175 | -0.397 | -0.863 | 0.464 | 0.149 (inactive) | -0.847 | -0.672
CC(C)(C)OC(=O)CC[C@]1(C(=O)NCC(O)CO)N=C(c2ccc(OCCCO)cc2)O[C@H]1c1ccccc1N=[N+]=[N-] (stereo not given in full) | 0.929 | 1.34 | 0.171 | 0.53 | 1.02 | 1.58 | 1.17 | 3.99 (inactive) | 0.967 | -0.189
COc1ccc(C(O)C2C=CC3C(=O)N(c4ccccc4)C(=O)C3N2Nc2ccc(C#N)cc2)cc1OCc1ccccc1 (stereo not given) | 1.98 | 1.55 | 0.19 | 0.472 | 1.34 | 2.02 | 0.823 | 0.686 (inactive) | 1.09 | 0.0053
COC(=O)[C@@]1(Cc2ccccc2)[C@H]2c3cc(C(=O)N(C)C)n(CCSC(=N)N)c3C[C@H]2CN1C(=O)c1ccccc1 | -0.0908 | -0.512 | 0.243 | -0.248 | -0.175 | 1.28 | 1.04 | 0.453 (inactive) | 0.319 | 0.0401
CN1C(=O)[C@@H]2[C@@H](CC(COc3ccccc3)=C3[C@@H](CCc4ccccc4)OB(O)C[C@@H]32)C1=O | -0.124 | 0.275 | -0.0415 | 0.121 | 0.371 | 0.445 | 0.56 | -0.799 (inactive) | 0.0157 | -0.0994
COCCOC(=O)N1C(=O)[C@@]2(c3cc(C#CCC(C(=O)OC)C(=O)OC)ccc31)[C@H](C(=O)Nc1nc3ccccc3s1)[C@H]1C(=O)O[C@H](c3ccccc3)[C@H](c3ccccc3)N1[C@@H]2c1ccc(O)cc1 | -0.566 | 0.304 | 0.412 | 0.742 | 1.45 | 0.158 | 1.3 | 0.203 (inactive) | 0.805 | 0.314
O=C(N1CCOCC1)[C@@]1(Cc2ccccc2)COC(c2ccc(OCCCO)cc2)=N1 | 1.06 | 0.615 | 0.0094 | 0.64 | 0.763 | 1.49 | 1.06 | -1.28 (inactive) | 0.48 | 0.264
COC(=O)[C@H](Cc1ccccc1)N1CC2=CCCC=C[C@@H]2[C@H]1[C@H](O)Cc1ccccc1 | -0.22 | 0.0803 | -0.103 | 0.311 | -0.0146 | 0.112 | 0.667 | 0.569 (inactive) | 0.0599 | -0.0427
C=CCC(OC(C)=O)[C@@H]1[C@@H](N(Cc2cc3ccccc3o2)C(=O)Cc2ccc(OC)cc2)c2cc(OCCCO)ccc2N1C(=O)c1ccc2ccccc2n1 (stereo not given in full) | -0.0558 | -0.24 | 0.0372 | 0.176 | 0.0554 | -0.251 | -0.0159 | 0.544 (inactive) | 0.271 | 0.12
Cc1ccc(S[C@]2(C(=O)NCCCN(C)C)CC(=O)N(Cc3ccccc3C(F)(F)F)[C@@H]2c2ccc(CO)cc2I)cc1 | -0.73 | -0.0283 | -0.21 | -0.211 | -0.733 | 1.51 | 1.13 | 0.241 (inactive) | 0.216 | -0.54
C[C@@H]1ON(c2ccccc2)[C@H](c2ccccc2)[C@H]1C(=O)O | -0.0301 | 0.112 | -0.085 | 0.364 | 0.0812 | -0.515 | -0.198 | -0.313 (inactive) | -0.0817 | 0.289
COc1ccc([Si](C)(C)[C@H]2[C@H](CC(=O)N3CCC[C@H]3CO)O[C@@]3(C(=O)N(Cc4ccc(N5CCCCC5=O)cc4)c4ccccc43)[C@@H]2C)cc1 | -0.35 | 0.227 | -0.0494 | 0.671 | 0.565 | 1.33 | 1.12 | -4.24 (inactive) | 0.536 | 0.0373
COc1ccc([Si](C)(C)[C@H]2[C@H](CC(=O)N3Cc4ccccc4C[C@H]3CO)O[C@@]3(C(=O)N(C)c4ccccc43)[C@@H]2C)cc1 | 0.271 | 1.09 | -0.081 | 0.583 | 0.647 | 1.65 | 1.36 | -3.34 (inactive) | 0.596 | 0.315
O=C1C2C=CC(C(O)c3c(F)cccc3Cl)N(Nc3ccc([N+](=O)[O-])cc3)C2C(=O)N1c1ccccc1 (stereo not given) | 0.0505 | 0.572 | 0.147 | 0.89 | 1.61 | 1.12 | 1.01 | -1.18 (inactive) | 1.37 | -0.0618
